The source of these data is PubChem BioAssay (NCI).

About 79,000 compounds went through this panel and 15% of them were active in at least one assay; those are over-represented in the sample as a whole. Unmarked numbers belong to inactive results. Activity calls are given as the source filed them. No stated cut-off is given here; in the data, active means growth inhibition above about 70%; inactive means the rest.

The first test in a line: NCI Yeast Anticancer Drug Screen. Data for the rad50 strain (AID 155).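 Further: 0% = growth of vehicle-only cultures of the same strain.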 To be noted: S. cerevisiae rad50 strain growth inhibition; at 50.0 µM; stronger effect = higher value. The method in brief: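 Genetically altered yeast (DNA repair pathway); compound treatment; growth inhibition vs vehicle ctrl.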
As for `O=C1CN=C(c2ccccc2)c2cc(Cl)ccc2N1`, the growth inhibition was -4.7%.

As for `OC(c1ccc2ccccc2n1)C1CCCCN1` (centres undefined), the growth inhibition was 14.2%.

For the compound `NC(=O)Cc1ccccc1`, the growth inhibition was -17.1%.

With `CCCCOP(=S)(OCCCC)Oc1ccc(Cl)cc1Cl`, the growth inhibition is -4.95%.

A short description of another test: NCI Yeast Anticancer Drug Screen. Data for the mec2-1 strain (AID 157). To be noted: S. cerevisiae mec2-1 strain, at 50.0 µM, stronger effect = higher value. The method in brief:
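Yeast mec2-1 mutant treated with compound. Readout: growth inhibition vs vehicle controls.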
`CC1CC[Si](C)(C)CC12C(=O)NC(=O)NC2=O` (centres undefined): the growth inhibition is 1.95%.

For `Nc1nc(N)c(N)c(N)n1`, the growth inhibition was 1.8%.

As for `CCC(=O)c1ccc(N)cc1`, the growth inhibition was 4.45%.

Consider `CNC(Cc1ccccc1)c1cccc(OC)c1O` (centres undefined), for which the growth inhibition is -25.6%.

Regarding `O=C(O)/C=C/C(=O)O.[Ni]`, the growth inhibition is -21.6%.

With `CCOP(=O)(O)CP(=O)(O)OCC.CCOP(=O)(O)CP(=O)(O)OCC.[Cr]`, the growth inhibition is -11.4%.

`COc1cc2c(cc1O)-c1c(OC)c(O)cc3c1C(C2)N(C)CC3` (centres undefined): the growth inhibition is -22.4%.

In the case of `C/C(=N\N=C(N)N)C(CN(C)C)C(c1ccccc1)c1c(O)c2ccccc2oc1=O` (centres undefined), the growth inhibition was 23.4%.

Consider `Cc1cc(NC(=O)CCc2ccc(N)cc2)ccc1S(=O)(=O)F`, for which the growth inhibition is 94.9% (active).

Take `[Cu].[NH2-].[NH2-].[NH2-].[NH2-]`: the growth inhibition is -15.8%.

On to `CCN(CC)C(=S)Cl`, for which the growth inhibition is -29.4%.

On to `N#CCCc1ccccc1`, for which the growth inhibition was -7.95%.

`C=C[CH2][Sn]([CH2]C=C)([CH2]CCC)[CH2]CCC`: the growth inhibition was 99.5% (active).

As to `CC1(C)OC2COC(CN=[N+]=[N-])C2O1` (centres undefined), the growth inhibition is 8.65%.

Consider `C=CC(Cl)OC(=O)C(C)O` (centres undefined), for which the growth inhibition is 20.2%.

Consider `CC(CN1NC12CCCC2)N1NC12CCCC2` (centres undefined), for which the growth inhibition is -1.85%.

In the case of `[CH3][Hg][O]C(C)=O`, the growth inhibition is 99.9% (active).

Take `COC(=O)C(CCC(=O)O)NC(=O)OCc1ccccc1` (centres undefined): the growth inhibition is -1.35%.

Regarding `O=C(C/C(=N/O)C(=O)NC1=C(Cl)C(=O)c2ccccc2C1=O)CC(c1ccccc1)c1c(O)c2ccccc2oc1=O` (centres undefined), the growth inhibition is 81.1% (active).

For the compound `CCOC(OCC)c1ccccc1.[C-]#[O+].[C-]#[O+].[C-]#[O+].[Cr]`, the growth inhibition was 21.4%.

For the compound `CCN1/C(=C/C=C2\CCC(/C=C/c3sc4ccc(Cl)cc4[n+]3CC)=C2N(c2ccccc2)c2ccccc2)Sc2ccc(Cl)cc21`, the growth inhibition was 32.2%.

Regarding `Cc1nc2cccc(F)c2c(=O)n1-c1nnc(C(F)(F)F)s1`, the growth inhibition was 8.8%.

With `CCC[As](=O)(O)c1ccc(Cl)cc1`, the growth inhibition is 99.5% (active).

As for `[N-]=[N+]=NC(=O)Nc1ccccc1F`, the growth inhibition is -1.1%.

As for `O=C(Nc1ccccc1)N(C1=NCC(CI)S1)c1ccc(F)cc1F` (centres undefined), the growth inhibition is 6.75%.

For the compound `CC(=O)C(C)(C)C`, the growth inhibition was -1.45%.

`CC(SC(C)C(=O)N/N=C/c1ccc(N(CCCl)CCCl)cc1)C(=O)N/N=C\c1ccc(N(CCCl)CCCl)cc1` (centres undefined): the growth inhibition is -0.55%.

As to `CC12CC/C(=C3/C=CC(=O)S3)C=C1CCC1C2CCC2(C)C(O)CCC12` (centres undefined), the growth inhibition was -5.55%.

Take `N#Cc1ccc(C(Cl)(Cl)Cl)cc1`: the growth inhibition is -17.6%.

Consider `CC(C)(C)C1COP(=O)(C(C)(C)C)OC1` (centres undefined), for which the growth inhibition is 6.1%.

As to `CCCCCCCC(=O)[O-].N.N.N.N.N.[Co+3].[O-][Cl+3]([O-])([O-])[O-]`, the growth inhibition was 20.2%.

As to `CC/C=C/C1(C)C(=O)NC(=S)NC1=O`, the growth inhibition is 3.1%.

In the case of `Clc1ccc(NC2=NCCS2)cc1Cl`, the growth inhibition is -22.8%.

On to `NC(CP(=O)(O)O)C(=O)O` (centres undefined), for which the growth inhibition is 5.7%.

For `CCC(=O)C(CC(C)[N+](C)(C)C)(c1ccccc1)c1ccccc1` (centres undefined), the growth inhibition is -4.95%.

With `CC(=[N-])CC(C)=O.CC(=[N-])CC(C)=O.[Cu+2]`, the growth inhibition was 14.5%.

Take `O=C1CN=C(c2ccccc2)c2cc(Cl)ccc2N1`: the growth inhibition was 11.9%.

Regarding `OC(c1ccc2ccccc2n1)C1CCCCN1` (centres undefined), the growth inhibition is -6.45%.

Take `NC(=O)Cc1ccccc1`: the growth inhibition was -14.9%.

In the case of `CCCCOP(=S)(OCCCC)Oc1ccc(Cl)cc1Cl`, the growth inhibition is -41.4%.

A further test is described as follows: NCI Yeast Anticancer Drug Screen. Data for the sgs1 mgt1 strain (AID 161).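 Further: 0% = growth of cultures given vehicle only.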 To be noted: S. cerevisiae sgs1 mgt1 strain, at 50.0 µM, stronger effect = higher value. The method in brief:
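Test agents were incubated with a DNA-repair-mutant yeast strain. Growth was then read and compared against vehicle-treated controls.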
Turning to `CC1CC[Si](C)(C)CC12C(=O)NC(=O)NC2=O` (centres undefined), the growth inhibition is 19.6%.

In the case of `Nc1nc(N)c(N)c(N)n1`, the growth inhibition is 14.6%.

As for `CCC(=O)c1ccc(N)cc1`, the growth inhibition was 2.15%.

Regarding `CNC(Cc1ccccc1)c1cccc(OC)c1O` (centres undefined), the growth inhibition is -53.6%.

For `O=C(O)/C=C/C(=O)O.[Ni]`, the growth inhibition was -28.1%.

In the case of `CCOP(=O)(O)CP(=O)(O)OCC.CCOP(=O)(O)CP(=O)(O)OCC.[Cr]`, the growth inhibition was -32.2%.

On to `COc1cc2c(cc1O)-c1c(OC)c(O)cc3c1C(C2)N(C)CC3` (centres undefined), for which the growth inhibition was -22.6%.

Consider `C/C(=N\N=C(N)N)C(CN(C)C)C(c1ccccc1)c1c(O)c2ccccc2oc1=O` (centres undefined), for which the growth inhibition was -4.45%.

With `Cc1cc(NC(=O)CCc2ccc(N)cc2)ccc1S(=O)(=O)F`, the growth inhibition was 96.5% (active).

For the compound `[Cu].[NH2-].[NH2-].[NH2-].[NH2-]`, the growth inhibition was -23.1%.

Consider `CCN(CC)C(=S)Cl`, for which the growth inhibition was -0.5%.

For the compound `N#CCCc1ccccc1`, the growth inhibition was -1.95%.

In the case of `C=C[CH2][Sn]([CH2]C=C)([CH2]CCC)[CH2]CCC`, the growth inhibition is 99.6% (active).

As for `CC1(C)OC2COC(CN=[N+]=[N-])C2O1` (centres undefined), the growth inhibition was 0.9%.

Turning to `C=CC(Cl)OC(=O)C(C)O` (centres undefined), the growth inhibition was 15.2%.

Consider `CC(CN1NC12CCCC2)N1NC12CCCC2` (centres undefined), for which the growth inhibition is 29.2%.

For the compound `[CH3][Hg][O]C(C)=O`, the growth inhibition was 99.7% (active).

Regarding `COC(=O)C(CCC(=O)O)NC(=O)OCc1ccccc1` (centres undefined), the growth inhibition is 17.6%.

For the compound `O=C(C/C(=N/O)C(=O)NC1=C(Cl)C(=O)c2ccccc2C1=O)CC(c1ccccc1)c1c(O)c2ccccc2oc1=O` (centres undefined), the growth inhibition was 82.5% (active).

Consider `CCOC(OCC)c1ccccc1.[C-]#[O+].[C-]#[O+].[C-]#[O+].[Cr]`, for which the growth inhibition is 33%.

For the compound `CCN1/C(=C/C=C2\CCC(/C=C/c3sc4ccc(Cl)cc4[n+]3CC)=C2N(c2ccccc2)c2ccccc2)Sc2ccc(Cl)cc21`, the growth inhibition was 64.9%.

For `Cc1nc2cccc(F)c2c(=O)n1-c1nnc(C(F)(F)F)s1`, the growth inhibition was 16.5%.

As to `CCC[As](=O)(O)c1ccc(Cl)cc1`, the growth inhibition is 99.2% (active).

Regarding `[N-]=[N+]=NC(=O)Nc1ccccc1F`, the growth inhibition is -14.6%.

`O=C(Nc1ccccc1)N(C1=NCC(CI)S1)c1ccc(F)cc1F` (centres undefined): the growth inhibition was -6.95%.

Regarding `CC(=O)C(C)(C)C`, the growth inhibition is 5.15%.

For the compound `CC(SC(C)C(=O)N/N=C/c1ccc(N(CCCl)CCCl)cc1)C(=O)N/N=C\c1ccc(N(CCCl)CCCl)cc1` (centres undefined), the growth inhibition was -6.05%.

In the case of `CC12CC/C(=C3/C=CC(=O)S3)C=C1CCC1C2CCC2(C)C(O)CCC12` (centres undefined), the growth inhibition was 4.95%.

In the case of `N#Cc1ccc(C(Cl)(Cl)Cl)cc1`, the growth inhibition is -5.8%.

`CC(C)(C)C1COP(=O)(C(C)(C)C)OC1` (centres undefined): the growth inhibition is -1.15%.

`CCCCCCCC(=O)[O-].N.N.N.N.N.[Co+3].[O-][Cl+3]([O-])([O-])[O-]`: the growth inhibition was -46.8%.

As to `CC/C=C/C1(C)C(=O)NC(=S)NC1=O`, the growth inhibition is -7.3%.

`Clc1ccc(NC2=NCCS2)cc1Cl`: the growth inhibition was 41.4%.

On to `NC(CP(=O)(O)O)C(=O)O` (centres undefined), for which the growth inhibition is -31.1%.

As to `CCC(=O)C(CC(C)[N+](C)(C)C)(c1ccccc1)c1ccccc1` (centres undefined), the growth inhibition is -4.6%.

Take `CC(=[N-])CC(C)=O.CC(=[N-])CC(C)=O.[Cu+2]`: the growth inhibition was 10.8%.

Consider `O=C1CN=C(c2ccccc2)c2cc(Cl)ccc2N1`, for which the growth inhibition was 3.35%.

`OC(c1ccc2ccccc2n1)C1CCCCN1` (centres undefined): the growth inhibition is 7.05%.

As for `NC(=O)Cc1ccccc1`, the growth inhibition is -6.55%.

Regarding `CCCCOP(=S)(OCCCC)Oc1ccc(Cl)cc1Cl`, the growth inhibition was -0.55%.
